Tests used:
Format in all cases: functional
Plasmodium falciparum [1] = assay: GSK_TCMDC: Inhibition of Plasmodium falciparum 3D7 in whole red blood cells, using parasite LDH activity as an index of growth. Test compounds present at 2uM
Plasmodium falciparum [2] = assay: GSK_TCMDC: Inhibition of Plasmodium falciparum Dd2 in whole red blood cells, using parasite LDH activity as an index of growth. Test compounds present at 2uM
HepG2 = assay: GSK_TCMDC: Percent inhibition of human HepG2 cell line. Test compounds present at 10uM.

Structure (SMILES) | Inhibition (Plasmodium falciparum [1]) | Inhibition (Plasmodium falciparum [2]) | Inhibition (HepG2)
Cc1cc(N2CCCN(C)CC2)nc(Nc2ccc(Cl)cc2)n1 | 96% | 11% | 8%
COc1ccc(NC(=O)Nc2ccc(-c3ccncc3)c(Cl)c2)cc1N1CCN(C)CC1 | 98% | 62% | 19%
COc1ccc(CNCc2cccc(-c3ccc(-c4nc5ccccc5[nH]4)s3)c2)cc1.O=C(O)C(F)(F)F | 90% | 52% | 14%
CCCCOc1cc2ncc(C(=O)OCC)c(O)c2cc1OCCCC | 97% | 96% | 0%
CCN(CC)CCCSc1ccc(-c2ccc(SCCCN(CC)CC)cc2)cc1 | 87% | 30% | 38%
c1cncc(CNc2ncc(-c3ccsc3)c(-c3nccs3)n2)c1 | 81% | 63% | 0%
O=C(NCc1ccccc1[S+]([O-])c1ccccc1CO)C(F)(F)F (stereo not drawn) | 98% | 2% | 50%
CC(C)(CN)c1nc(-c2ccc(Br)c(O)c2)c(-c2ccncc2)[nH]1.Cl | 96% | 97% | 31%
CN(C)CC(O)COc1ccc(Nc2ncc([N+](=O)[O-])c(Nc3ccccc3O)n2)cc1.O=C(O)C(F)(F)F (stereo not drawn) | 100% | 20% | 47%
COc1ccc(CCN2CCC(CN(C)Cc3cnn(-c4ccccc4)c3)CC2)cc1 | 90% | 5% | 25%
COc1ccc(Cc2nc3c(n2C(C)=O)SC(c2ccc(Cl)c(Cl)c2)=NN3C(C)=O)cc1 | 94% | 22% | 0%
